ST2 inh: inhibitors of human ST2 (IL1RL1) binding to IL-33 | Q01638 | AlphaLISA ST2-Fc/biotin-IL-33 interaction, 1 h | inhibition, % for hits at 17 µM | actives 2.3% (n = 78,000); in the data active = inhibition above about 30%
Target sequence (Q01638 whole entry, looked up): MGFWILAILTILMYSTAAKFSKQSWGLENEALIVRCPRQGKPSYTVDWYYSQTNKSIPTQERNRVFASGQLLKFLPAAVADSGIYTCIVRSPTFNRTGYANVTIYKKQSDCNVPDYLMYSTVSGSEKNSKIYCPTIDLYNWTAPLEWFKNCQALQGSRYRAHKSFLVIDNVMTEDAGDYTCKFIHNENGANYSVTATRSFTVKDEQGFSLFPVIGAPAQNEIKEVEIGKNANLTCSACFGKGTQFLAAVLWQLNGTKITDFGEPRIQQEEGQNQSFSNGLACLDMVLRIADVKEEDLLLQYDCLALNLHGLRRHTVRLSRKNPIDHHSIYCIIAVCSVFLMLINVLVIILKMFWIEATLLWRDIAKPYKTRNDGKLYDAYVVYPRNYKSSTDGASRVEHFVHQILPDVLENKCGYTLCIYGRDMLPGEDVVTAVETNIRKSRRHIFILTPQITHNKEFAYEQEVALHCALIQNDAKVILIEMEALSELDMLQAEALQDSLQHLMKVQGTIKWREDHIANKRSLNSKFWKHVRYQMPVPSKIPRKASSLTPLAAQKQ
Of the large screens only hits and unclear results are named; the others gave an inactive call; ! = not active in a repeat. The full list was thinned out, with hits kept by preference.

Cc1nc2c(c(=O)n1C)CCN(C(=O)Nc1ccc3c(c1)OCO3)CC2	none
CC1CCc2oc3cc([N+](=O)[O-])cc([N+](=O)[O-])c3c2C1 (stereo not drawn)	ST2 inh 59%
O=C(CSc1nc2ccccc2s1)c1ccccc1	none
Cc1ccsc1[C@@H]1CCN(C(=O)COc2ccc3c(c2)OCO3)C[C@H]1O	none
Cc1ccccc1C(=O)N1CCN(c2ccc([N+](=O)[O-])c(NCCc3ccccc3)c2)CC1	none
O[C@@H]1C[C@@H](c2nc(-c3ccc(OC(F)(F)F)cc3)no2)N(Cc2ccccc2)C1	none
COc1ccc(-c2ncnn2-c2sc3c(c2C#N)CCCCC3)cc1OC	ST2 inh 44%
CCC1CCC(N2CCN(c3ncccn3)CC2)CC1 (stereo not drawn)	none
N#Cc1nc(-c2ccc(Cl)cc2)oc1NCc1ccco1	ST2 inh 35.0%!
O=[N+]([O-])c1ccc(CSc2nc3ccccc3o2)cc1	ST2 inh 35%
N#Cc1cc(C#N)c(SCc2ccc([N+](=O)[O-])cc2)nc1N	none
Cc1cccc(=O)n1CCCNS(=O)(=O)NCc1ccccc1	none
c1ccc(CNc2nc(-c3ccccn3)cs2)cc1	ST2 inh 36%
O=C(CNS(=O)(=O)c1cccs1)NCc1ccc2c(c1)OCO2	none
Cc1cnc(CNC(=O)C2CCC(=O)N(CCCc3ccccc3)C2)cn1 (stereo not drawn)	none
Cc1ccc(C(=O)Nc2ccccc2NC(=O)c2ccc(C)o2)o1	none
Cc1cc(Cl)ccc1N(CC(=O)Nc1ccc(C(N)=O)cc1)S(=O)(=O)c1ccccc1	none
O=C(NCc1cccs1)c1cc(-c2ccc(Br)s2)nc2ccccc12	none
O=C(O)c1ccc(CN2Cc3[nH]cnc3C[C@H]2c2nc(-c3cccc([N+](=O)[O-])c3)no2)cc1	none
Cc1ccsc1C(=O)N1CCCC(CCC(=O)NCc2ccccc2Cl)C1 (stereo not drawn)	none
Cc1c(N=Cc2cn(C)c3ccccc23)c(=O)n(-c2ccccc2)n1C	none
COc1ccc(CCNC(=O)c2ccc(Cn3c(=O)[nH]c4ccsc4c3=O)cc2)cc1OC	none
Cc1ccc2[nH]nc(-c3ccc(F)c(CO)c3)c2c1	none
CCCC(=O)N1c2ccccc2C(Nc2ccccc2)CC1C (stereo not drawn)	none
Cn1c(=O)c2c(nc(N3CCCCC3)n2CCSc2nc3ccccc3o2)n(C)c1=O	ST2 inh 36%!
CCOc1ccc2nc(N3CCN(c4ccccc4)CC3)sc2c1	none
CCOC(=O)c1cnc2c(ccc3ccccc32)c1NCCc1ccccc1	none
COc1cccc2c1NC(c1ccc(Br)cc1)C1CC=CC21 (stereo not drawn)	ST2 inh 33%
CCOC(=O)C1(CC2CCCCO2)CCN(C(=O)C#Cc2ccccc2)CC1 (stereo not drawn)	none
CC(=O)N1CCC(N2CC[C@H](c3nc4ccccc4s3)C2)CC1	none
OCc1ccc(-c2nccn2CC2COc3ccccc3O2)o1 (stereo not drawn)	none
COCCCNc1nc2c(c(=O)n(C)c(=O)n2C)n1Cc1ccccc1F	none
Cc1ccc(S(=O)(=O)N2CCN(c3nc(C)cc(N4CCCC4)n3)CC2)cc1	none
CC(C)C1Oc2ccc(Cl)cc2C2CC(c3cccs3)=NN21 (stereo not drawn)	ST2 inh 34%
CCOC(=O)c1sc(=NC(=O)c2ccc(OCC)cc2)n(C)c1C	none
CCCC(=O)Nc1ccc(Nc2nc(C)cc(Nc3ccccc3)n2)cc1	ST2 inh 31%
O=C(c1ccc2c(=O)n(-c3ccccc3)c(=O)[nH]c2c1)N1CCN(c2ccccn2)CC1	none
COC(=O)c1ccc(Cc2nc3cc(C)c(C)cc3[nH]c2=O)cc1	none
CN1CCc2[nH]c3c(Cl)cccc3c2C1	none
O=C(NCc1cccnc1)C1CCN(c2ccccc2)C1=O (stereo not drawn)	none
CN(C)c1ccc(CN2CCc3ccccc3C2)cc1	ST2 inh 31%
O=C(CCS(=O)(=O)c1ccc(Br)s1)Nc1cccc(Cl)c1	none
O=c1[nH]c(/C=C/c2ccccc2)nc2sc3c(c12)CCCC3	none
O=c1/c(=C\c2ccco2)sc2nc3ccccc3n12	none
CC(C)c1ccc(CN2CCCC3(CCN(C(=O)c4ccc5nc[nH]c5c4)C3)C2)cc1 (stereo not drawn)	none
COc1ccc(N2CCCS2(=O)=O)cc1NC(=O)c1cccc(OC)c1OC	none
CC(C)(C)c1ccc(C(=O)Nc2sc3c(c2C(N)=O)CCCC3)cc1	none
COc1ccc(N=Cc2c(Nc3ccccc3)nc3c(C)cccn3c2=O)cc1	none
COc1cc(/C=C/C(=O)O)cc(OC)c1OC	none
O=C(CS(=O)(=O)c1cccc2nsnc12)Nc1ccc(F)c(Cl)c1	none
COc1ccccc1Cc1noc(/C=C/c2ccccc2Cl)n1	none
CN1C(=O)C(c2nnc(Nc3ccccc3)s2)C2CC1(C)Oc1ccccc12 (stereo not drawn)	none
Cc1cccc(OCc2nnc(SCC(=O)Nc3ccc(C)c(C)c3)o2)c1	none
CCN(c1ccccc1)S(=O)(=O)c1cc([N+](=O)[O-])ccc1N	ST2 inh 32%
O=C(Nc1ccccc1F)c1oc2ccccc2c1NC(=O)C1CCCCC1	none
O=C(NCc1cccs1)c1cc(-c2ccc(Cl)s2)nc2ccccc12	ST2 inh 30.0%!
COC(=O)c1cccc(NC(=S)N[C@H]2CO[C@H]3[C@@H]2OC[C@H]3OC(=O)NC2CCCCC2)c1	none
